According to PubChem BioAssay (NCATS):
Results filed as inconclusive are left out. Entries that show only a call come without a potency. Active and inactive are the calls of the source. Unless noted, calls come from the whole dose curve; as a rule, active = well fitted curve in the direction sought with a large enough effect; inconclusive = small, poorly fitted or top-dose-only effect, or another doubt; inactive = no such curve, though single readings can be large; an effect the other way counts as inactive or inconclusive.

Tests used:
[1] = Cell Viability - SK-N-SH (AID 435; calls by dose curve;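 note: potency is the fitted concentration of half-maximal effect; compound exposure lasted 40 h at 37 °C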); details: SK-N-SH neuroblastoma cell viability qHTS
Summary of the method: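 SK-N-SH human neuroblastoma cells (1500/well) were exposed to compounds in complete medium for 40 h at 37 °C, and intracellular ATP was then measured by CellTiter-Glo luminescence. AC50 was taken from Hill fits, normalized to DMSO and 100 uM tamoxifen.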

[2] = Cellular Toxicity (caspase-3) HUV-EC-C (AID 656); details: HUV-EC-C cells, caspase-3 activation (apoptosis), vehicle = 0, 100 µM tamoxifen = 100%; series mostly up to 92.2 µM
Summary of the method: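 HUV-EC-C endothelial cells, 1000/well, were pre-incubated 5 hr at 37°C, then exposed to compounds for 16 hr at 37°C. Caspase-Glo 3/7 luminescence was read after 20 min at room temperature. AC50 came from Hill fits, normalized to DMSO and 100 uM tamoxifen.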

[3] = Cellular Toxicity (caspase-3) H-4-II-E (AID 663); details: H-4-II-E rat hepatoma; Potency: caspase-3 activation; series mostly up to 92.2 µM;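 note: cells exposed to compound for 16 hr before readout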
Summary of the method: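 Caspase 3/7 activation measured in H-4-II-E cells in complete culture medium after 16 hr treatment at 37 °C, using luciferase-coupled substrate readout; AC50 values come from Hill-equation fits of normalized concentration-response data.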

[4] = MultiTox-Fluor Cytotoxicity Assay - LYMP1-002 - Dead Cells (AID 960); details: LYMP1-002 lymphoblastoid cells, dead-cell protease fluorescence; series mostly up to 46.1 µM; note: nearly all actives have a fitted effect of over 60% in size
Summary of the method: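 Dead-cell fluorescence (Ex/Em 485/520) after 16 h compound exposure at 37 C of LYMP1-002 lymphoblastoid cells in complete medium; AC50 by Hill equation, with data scaled between DMSO and 15 uM tetraoctylammonium bromide.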

[5] = Cell Viability - LYMP2-004 (AID 966); details: LYMP2-004 lymphoblastoid cell viability, qHTS; series mostly up to 92.2 µM; note: nearly all actives have a fitted effect of over 65% in size
Summary of the method: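 AC50 values come from Hill modelling of concentration-dependent loss of intracellular ATP, measured by CellTiter-Glo luminescence. Human LYMP2-004 lymphoblastoid cells (2500/well) were exposed to compound for 24 h at 37 C.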

[6] = Cell Viability - LYMP2-005 (AID 967); details: LYMP2-005 lymphoblastoid cell viability; series mostly up to 92.2 µM
Summary of the method: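 CellTiter-Glo luminescence (cellular ATP) read-out; LYMP2-005 lymphoblastoid cells, 2500/well, 5 h pre-incubation, then 24 h compound exposure at 37 C in complete medium. Tetraoctylammonium bromide positive control; AC50 by standard Hill fit.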

[7] = Cell Viability - LYMP2-013 (AID 970); details: LYMP2-013 lymphoblastoid cells viability; series mostly up to 92.2 µM; note: nearly all actives have a fitted effect of over 55% in size
Summary of the method: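 qHTS cytotoxicity: ATP-dependent luminescence (CellTiter-Glo, 30 min room temperature) read after 24 h compound exposure at 37 C of 2500 LYMP2-013 lymphoblastoid cells per well. Concentration-response fitted with Hill equation to give AC50.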

[8] = Cell Viability - LYMP2-025 (AID 976); details: LYMP2-025 lymphoblastoid cell viability; series mostly up to 92.2 µM
Summary of the method: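 Cytotoxicity read as loss of intracellular ATP (luciferase luminescence) after 24 h compound treatment at 37 C. Uses LYMP2-025 lymphoblastoid cells in 1536-well format; Hill-equation modelling gives AC50; tetraoctylammonium bromide as positive control.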

[9] = Cell Viability - LYMP2-007 (AID 979); details: LYMP2-007 lymphoblastoid cell viability; series mostly up to 92.2 µM;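 note: cells exposed to compound for 24 h before reading; nearly all actives have a fitted effect of over 60% in size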
Summary of the method: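 AC50 values come from Hill-equation fits of luminescent intracellular ATP (CellTiter-Glo, 30 min, room temperature) following 24 h compound exposure at 37 C. Cells: LYMP2-007 lymphoblastoid line, 2500 per well, in complete culture medium.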

[10] = Cell Viability - LYMP2-014 (AID 983); details: LYMP2-014 lymphoblastoid cells, viability qHTS; series mostly up to 92.2 µM; note: nearly all actives have a fitted effect of over 50% in size
Summary of the method: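 Intracellular ATP loss, read by luciferase luminescence, measures acute cytotoxicity after 24 h compound exposure of lymphoblastoid LYMP2-014 cells (2500/well, 37 C). Concentration-response data fitted to the Hill equation for AC50.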

[11] = Cell Viability - LYMP2-018 (AID 985); details: LYMP2-018 lymphoblastoid cells, viability (qHTS); series mostly up to 92.2 µM; note: nearly all actives have a fitted effect of over 50% in size
Summary of the method: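 Viability read as CellTiter-Glo luminescence (cellular ATP) after 24 hr compound exposure at 37 C of 2500 LYMP2-018 lymphoblastoid cells/well, pre-plated 5 hr. Hill-equation modelling gave AC50.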

[12] = Cell Viability - LYMP2-022 (AID 987); details: LYMP2-022 lymphoblastoid cell viability; series mostly up to 92.2 µM; note: nearly all actives have a fitted effect of over 55% in size
Summary of the method: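 Cytotoxicity read as decreased cellular ATP (CellTiter-Glo luminescence, 30 min room temperature) after 24 hours compound exposure of 2500 lymphoblastoid LYMP2-022 cells/well at 37 C. Concentration-response data fitted with standard Hill equation for AC50.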

[13] = Cell Viability - LYMP2-024 (AID 988); details: LYMP2-024 lymphoblastoid cell viability; series mostly up to 92.2 µM; note: nearly all actives have a fitted effect of over 60% in size
Summary of the method: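 Cytotoxicity was taken as a decrease in ATP (CellTiter-Glo luminescence) after 24 hr compound exposure at 37 C of LYMP2-024 lymphoblastoid cells, 2500 cells/well. Concentration-response data were fitted to the Hill equation to give AC50.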

[14] = qHTS assay for small molecule agonists of retinoid X receptor alpha signaling (AID 588544); details: HEK293T RXRa-UAS-bla, beta-lactamase reporter, 18 h; 530 nm emission
[15] = biological target: Thyroid hormone receptor beta (Homo sapiens) (UniProt P10828); assay: qHTS assay for small molecule agonists of thyroid hormone receptor beta signaling (AID 588545; calls by dose curve); details: TR-UAS-bla GripTite HEK 293, beta-lactamase ratio, agonist mode, 18 h; series mostly up to 76.7 µM
Summary of the method: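 Agonist activity was read as beta-lactamase CCF4 fluorescence (405 ex, 460/530 em), scaled between DMSO (0%) and 10 nM T3 (100%), then Hill-fitted for EC50 and efficacy. HEK 293 TR-UAS-bla cells in 2% charcoal/dextran FBS medium were exposed 18 h at 37 C.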

[16] = qHTS assay for small molecule antagonists of retinoid X receptor alpha signaling (AID 588546); details: HEK293T RXRa-UAS-bla, beta-lactamase ratio, antagonist mode; measured here: W530 green channel, cytotoxicity proxy;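 note: cells stimulated with 9-cis-retinoic acid as agonist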
Summary of the method: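 Beta-lactamase reporter inhibition, read as CCF4 fluorescence ratio (ex 405, em 460/530 nm) after 2 h at RT. HEK293T UAS-bla cells, 2500/well, were stimulated with 9-cis-RA at 500 or 100 nM final alongside test compound for 18 h at 37 C.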

[17] = biological target: Thyroid hormone receptor beta (Homo sapiens) (UniProt P10828); assay: qHTS assay for small molecule antagonists of thyroid hormone receptor beta signaling (AID 588547; active = well fitted inhibition curve with a large enough effect in the signal ratio, with a control signal flat, not every such curve was filed as active; the % refers to the signal ratio;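 note: cells stimulated with 0.4 nM T3 agonist during compound exposure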); details: TR-UAS-bla HEK293, beta-lactamase ratio, antagonist mode, 18 h
Summary of the method: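 TR-UAS-bla GripTite HEK293 cells in 2% charcoal/dextran FBS medium were preincubated 4 h at 37 C, given compound (0.59 nM to 92 uM) plus 0.4 nM T3 (final) for 18 h, then CCF4 for 2 h at RT; Hill fit gave IC50.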

[18] = biological target: Tumor necrosis factor (Homo sapiens) (UniProt P01375); assay: qHTS assay to identify small molecules that stimulate Tumor Necrosis Factor-alpha (TNF-alpha) secretion (AID 651757; active = well fitted curve in the direction sought with a large enough effect in the signal ratio; the % refers to the signal ratio); details: Human cells, HTRF 665/615 ratio; series mostly up to 92.2 µM
Summary of the method: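 Secreted TNF-alpha quantified by TR-FRET sandwich of two labeled anti-TNF-alpha antibodies, incubated 3 hr at room temperature. Preceded by 17 hr, 37 C compound treatment of THP-1 cells at 3000 cells/well.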

[19] = qHTS assay for cell viability of HEK293 cells (AID 743288); details: ATP luminescence (CellTiter-Glo), 18 h, stronger effect = lower value; note: nearly all actives have a fitted effect of over 50% in size
Summary of the method: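 After 18 h compound exposure at 37 C, parental HEK293 cells (2,000/well) are lysed with CellTiter-Glo and luminescence is read following 30 min at room temperature.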

[20] = biological target: Nuclear receptor subfamily 1 group I member 2 (Rattus norvegicus) (UniProt Q9R1A7); assay: qHTS assay for small molecule activators of the rat pregnane X receptor (rPXR) signaling pathway (AID 651751; call rule not given here); details: rPXR reporter cells, luciferase (One-Glo), 24 h
Sequence of Nuclear receptor subfamily 1 group I member 2 (Rattus norvegicus) (Q9R1A7 whole entry, looked up): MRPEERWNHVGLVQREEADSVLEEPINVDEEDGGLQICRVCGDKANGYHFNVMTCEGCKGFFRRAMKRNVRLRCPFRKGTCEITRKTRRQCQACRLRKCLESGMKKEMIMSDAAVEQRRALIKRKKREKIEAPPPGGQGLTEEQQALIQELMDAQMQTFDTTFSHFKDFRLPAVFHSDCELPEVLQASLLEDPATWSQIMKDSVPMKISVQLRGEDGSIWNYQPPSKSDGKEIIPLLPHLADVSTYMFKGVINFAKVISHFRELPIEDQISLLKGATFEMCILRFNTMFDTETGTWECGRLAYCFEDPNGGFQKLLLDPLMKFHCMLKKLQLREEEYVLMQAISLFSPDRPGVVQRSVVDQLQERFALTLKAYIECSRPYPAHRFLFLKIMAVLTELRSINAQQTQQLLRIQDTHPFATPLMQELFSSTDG

Sequence of Tumor necrosis factor (Homo sapiens) (P01375 whole entry, looked up): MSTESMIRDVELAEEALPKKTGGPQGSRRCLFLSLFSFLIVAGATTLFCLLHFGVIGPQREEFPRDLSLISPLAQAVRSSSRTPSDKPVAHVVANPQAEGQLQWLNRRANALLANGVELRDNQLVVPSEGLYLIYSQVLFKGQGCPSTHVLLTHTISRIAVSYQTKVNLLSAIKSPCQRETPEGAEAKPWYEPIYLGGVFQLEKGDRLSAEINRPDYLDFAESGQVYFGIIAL
Sequence of Thyroid hormone receptor beta (Homo sapiens) (P10828 whole entry, looked up): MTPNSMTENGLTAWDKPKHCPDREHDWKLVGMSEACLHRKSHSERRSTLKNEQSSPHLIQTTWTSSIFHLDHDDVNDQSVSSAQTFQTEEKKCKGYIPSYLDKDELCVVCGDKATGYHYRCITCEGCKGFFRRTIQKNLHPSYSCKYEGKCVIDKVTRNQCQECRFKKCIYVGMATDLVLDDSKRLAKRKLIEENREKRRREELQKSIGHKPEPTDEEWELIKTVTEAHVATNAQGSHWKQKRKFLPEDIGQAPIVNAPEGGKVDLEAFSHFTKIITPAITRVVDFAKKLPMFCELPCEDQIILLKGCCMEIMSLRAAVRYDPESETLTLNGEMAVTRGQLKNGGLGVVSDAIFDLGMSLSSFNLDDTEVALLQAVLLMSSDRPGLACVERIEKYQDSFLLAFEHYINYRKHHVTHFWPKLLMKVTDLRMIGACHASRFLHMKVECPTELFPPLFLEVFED

| SMILES | Potency [1] | outcome [2] | Potency [3] | Potency [4] | Potency [5] | Potency [6] | Potency [7] | Potency [8] | Potency [9] | Potency [10] | Potency [11] | Potency [12] | Potency [13] | max response [14] [%] | Potency [15] | max response [16] [%] | activity change % (negative = inhibition) [17] | outcome [18] | max response [19] | max response [20] |
| --- | --- | --- | --- | --- | --- | --- | --- | --- | --- | --- | --- | --- | --- | --- | --- | --- | --- | --- | --- | --- |
| Nn1cnnc1 | > 92 µM (inactive) | inactive | inactive | inactive | inactive | inactive | inactive | inactive | inactive | inactive | inactive | inactive | inactive | 6.31 | inactive | -0.424 | 12.8% (inactive) | inactive | -1.3% (inactive) | 2.65% (inactive) |
| CC(=O)[O-].CC(=O)[O-].CC(=O)[O-].[Cr+3] | > 92 µM (inactive) | inactive | inactive | inactive | inactive | inactive | inactive | inactive | inactive | inactive | inactive | inactive | inactive | -6.52 | inactive | -2.43 | 2.34% (inactive) | inactive | -3.81% (inactive) |  |
| CC(=O)CCC(C)=O | > 92 µM (inactive) |  | inactive | inactive | inactive | inactive | inactive | inactive | inactive | inactive | inactive | inactive | inactive | 0.0938 | inactive | -1.17 | 15% (inactive) | inactive | -8.83% (inactive) | -1.31% (inactive) |
| Cc1ccccc1[N+](=O)[O-] | > 92 µM (inactive) | inactive | inactive | inactive | inactive | inactive | inactive | inactive | inactive | inactive | inactive | inactive | inactive | -2.95 | inactive | -5.55 | 6.46% (inactive) | inactive | 6.42% (inactive) | -2.44% (inactive) |
| CC(C#N)CCC#N (stereo unspecified) | > 92 µM (inactive) | inactive | inactive | inactive | inactive |  | inactive | inactive | inactive | inactive | inactive | inactive | inactive | -11.4 | inactive | -1.82 | 9.23% (inactive) | inactive | -7.04% (inactive) | 3.89% (inactive) |
| CCN(CC)CCO | > 92 µM (inactive) | inactive | inactive | inactive | inactive | inactive | inactive | inactive | inactive | inactive | inactive | inactive | inactive | -4.75 | inactive | 3.45 | -7.98% (inactive) | inactive |  | 0.466% (inactive) |
